According to PubChem BioAssay (Tox21):
A number with no mark means an inactive call. Inconclusive results are not listed. Entries that show only a call come without a potency. Activity calls are given as the source filed them. The call rests on the fitted dose curve; in most records, active means well fitted curve in the direction sought with a large enough effect in the repeat runs; inconclusive means weak or mixed curves; inactive means no such curve, though single readings can be large; an effect the other way counts as inactive or inconclusive.

Tests used:
[1] = qHTS RealTime-Glo MT Cell Viability Assay in HepG2 cells - 24 hour (AID 1224867); further: nearly all actives have a fitted effect of over 50% in size
Summary of the method: (§1)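 HepG2 cells were seeded at 600 cells/well together with NanoLuc luciferase and a cell-permeant prosubstrate, preincubated 5 h at 37 C/5% CO2, then pin-dosed with compounds in DMSO. Nonlytic luminescence from viable cells was read at each time point.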

[2] = qHTS RealTime-Glo MT Cell Viability Assay in HEK293 cells - 32 hour (AID 1224868); further: top concentration of the series differs between compounds; nearly all actives have a fitted effect of over 50% in size
Summary of the method: (§2)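 HEK293 cells were seeded at 600 cells/well together with NanoLuc luciferase and cell-permeant prosubstrate, preincubated 5 h at 37 C/5% CO2, then given compound in DMSO by pintool. Luminescence from viable-cell prosubstrate reduction was read repeatedly over 40 h.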

[3] = A CellTox Green Cytotoxicity Assay to monitor cytotoxicity in HEK293 cells - 0 hour (AID 1224869); further: nearly all actives have a fitted effect of over 50% in size
Summary of the method: (§3)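 Nonlytic real-time cytotoxicity: HEK293 + CellTox Green reagent plated, 5 h preincubation, pintool compound addition (23 nL in DMSO), 37 C for 40 h, fluorescence measured at successive time points.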

[4] = qHTS RealTime-Glo MT Cell Viability Assay in HepG2 cells - 40 hour (AID 1224870); further: nearly all actives have a fitted effect of over 50% in size
Summary of the method: (§4)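 HepG2 cells mixed with RealTime-Glo MT reagents (NanoLuc plus cell-permeant prosubstrate) were seeded at 600 cells/well, incubated 5 h at 37 C/5% CO2, then pinned with compounds in DMSO; nonlytic luminescence tracked viability during 40 h treatment.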

[5] = A CellTox Green Cytotoxicity Assay to monitor cytotoxicity in HEK293 cells - 40 hour (AID 1224871); further: nearly all actives have a fitted effect of over 45% in size
Summary of the method: as §3

[6] = qHTS RealTime-Glo MT Cell Viability Assay in HEK293 cells - 16 hour (AID 1224872)
Summary of the method: as §2

[7] = qHTS RealTime-Glo MT Cell Viability Assay in HepG2 cells - 8 hour (AID 1224873); further: nearly all actives have a fitted effect of over 55% in size
Summary of the method: as §4

[8] = qHTS RealTime-Glo MT Cell Viability Assay in HEK293 cells - 40 hour (AID 1224874); settings: RealTime-Glo luminescence, stronger effect = lower value; further: nearly all actives have a fitted effect of over 50% in size
Summary of the method: (§5)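 Cells were seeded together with NanoLuc luciferase and a prosubstrate that viable cells reduce to a luciferase substrate. After a 5 h incubation at 37 C/5% CO2, compounds were added and luminescence was measured repeatedly during 40 h of treatment.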

[9] = A CellTox Green Cytotoxicity Assay to monitor cytotoxicity in HEK293 cells - 24 hour (AID 1224875); further: series mostly up to about 77 µM; nearly all actives have a fitted effect of over 45% in size
Summary of the method: as §3

[10] = A CellTox Green Cytotoxicity Assay to monitor cytotoxicity in HepG2 cells - 16 hour (AID 1224876); further: nearly all actives have a fitted effect of over 45% in size; further: potency means the concentration at half of the fitted maximal effect
Summary of the method: (§6)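 Read-out is fluorescence of a cyanine dye excluded from live cells that stains DNA of dead HepG2 cells, with signal proportional to cytotoxicity. Plates were read at 0, 8, 16, 24, 32 and 40 h after compound addition.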

[11] = qHTS RealTime-Glo MT Cell Viability Assay in HepG2 cells - 32 hour (AID 1224877); further: nearly all actives have a fitted effect of over 55% in size
Summary of the method: as §1

[12] = A CellTox Green Cytotoxicity Assay to monitor cytotoxicity in HepG2 cells - 24 hour (AID 1224878); further: nearly all actives have a fitted effect of over 45% in size
Summary of the method: as §6

[13] = A CellTox Green Cytotoxicity Assay to monitor cytotoxicity in HepG2 cells - 40 hour (AID 1224879); further: nearly all actives have a fitted effect of over 40% in size
Summary of the method: as §6

[14] = qHTS RealTime-Glo MT Cell Viability Assay in HEK293 cells - 0 hour (AID 1224880)
Summary of the method: as §5

[15] = A CellTox Green Cytotoxicity Assay to monitor cytotoxicity in HEK293 cells - 32 hour (AID 1224881); further: nearly all actives have a fitted effect of over 40% in size
Summary of the method: as §3

[16] = A CellTox Green Cytotoxicity Assay to monitor cytotoxicity in HepG2 cells - 0 hour (AID 1224882); further: nearly all actives have a fitted effect of over 35% in size
Summary of the method: as §6

[17] = A CellTox Green Cytotoxicity Assay to monitor cytotoxicity in HepG2 cells - 32 hour (AID 1224883); further: nearly all actives have a fitted effect of over 50% in size
Summary of the method: as §6

[18] = A CellTox Green Cytotoxicity Assay to monitor cytotoxicity in HEK293 cells - 8 hour (AID 1224884); further: nearly all actives have a fitted effect of over 35% in size
Summary of the method: as §3

[19] = qHTS RealTime-Glo MT Cell Viability Assay in HEK293 cells - 24 hour (AID 1224886)
Summary of the method: as §2

[20] = qHTS RealTime-Glo MT Cell Viability Assay in HepG2 cells - 16 hour (AID 1224885); further: nearly all actives have a fitted effect of over 50% in size
Summary of the method: as §1

SMILES | outcome [1] | outcome [2] | outcome [3] | outcome [4] | Potency [5] | outcome [6] | outcome [7] | max response [8] [%] | Potency [9] | Potency [10] | outcome [11] | Potency [12] | Potency [13] | Potency [14] | Potency [15] | Potency [16] | Potency [17] | Potency [18] | outcome [19] | outcome [20]
CCN1CCN(C(=O)N[C@@H](C(=O)N[C@@H]2C(=O)N3C(C(=O)O)=C(CSc4nnnn4C)CS[C@H]23)c2ccc(O)cc2)C(=O)C1=O | inactive | inactive | inactive | inactive | inactive | inactive | inactive | 15.1 | inactive | inactive | inactive | inactive | inactive | inactive | inactive | inactive | inactive | inactive | inactive | 
CC(=O)OC1CCC(C(C)(C)C)CC1 (centres undefined) | inactive | inactive | inactive | inactive | inactive | inactive | inactive | 0.815 | inactive | inactive | inactive | inactive | inactive | inactive | inactive | inactive | inactive | inactive | inactive | inactive
O=c1c(O)c(O)c1=O | inactive | inactive | inactive | inactive | inactive | inactive | inactive | -0.875 | inactive | inactive | inactive | inactive | inactive | inactive | inactive | inactive | inactive | inactive | inactive | 
C[Si](C)(C)O[Si](O)(O)O | inactive | inactive | inactive | inactive | inactive | inactive | inactive | 0.476 | inactive | inactive | inactive | inactive | inactive | inactive | inactive | inactive |  | inactive |  | inactive
C[C@@H]1CCC[C@H](C)N1CCCC(O)(c1ccccc1)c1ccccn1 (some centres undefined) | inactive | inactive | inactive | inactive | inactive | inactive | inactive | 4.53 | inactive | inactive | inactive | inactive | inactive | inactive | inactive | inactive | inactive |  | inactive | inactive
CCCCCCCCCCCCCCBr | inactive | inactive | inactive | inactive | inactive | inactive | inactive | -1.85 | inactive | inactive | inactive | inactive | inactive | inactive | inactive | inactive |  | inactive |  | inactive
CC(C)(C)c1ccc(C(=O)CCCCl)cc1 | inactive | inactive | inactive | inactive | inactive | inactive | inactive | -1.09 | inactive | inactive | inactive | inactive | inactive | inactive | inactive | inactive | inactive | inactive | inactive | 
O=Cc1ccccc1S(=O)(=O)O | inactive | inactive | inactive | inactive | inactive | inactive | inactive | 7.86 | inactive | inactive | inactive | inactive | inactive | inactive | inactive | inactive |  | inactive | inactive | 
CNCCc1ccccn1 | inactive | inactive | inactive | inactive | inactive | inactive | inactive | -0.337 | inactive | inactive | inactive | inactive | inactive | inactive | inactive | inactive | inactive | inactive | inactive | inactive
Cc1ccc2ccccc2n1 | inactive | inactive | inactive | inactive | inactive | inactive | inactive | 18.8 | inactive | 0.138 µM (active) | inactive | inactive | inactive | inactive | inactive | inactive |  | inactive | inactive | inactive
O=C(O)P(=O)(O)O | inactive | inactive | inactive | inactive | inactive | inactive | inactive | 10.7 | inactive | inactive | inactive | inactive | inactive | inactive | inactive |  | inactive | inactive | inactive | 
CCc1ccc(CC)cc1 | inactive | inactive | inactive | inactive | inactive | inactive | inactive | 4.78 | inactive | inactive | inactive | inactive | inactive |  | inactive | inactive | inactive |  | inactive | inactive
CC(C)CC(O)Cc1ccccc1 (centres undefined) | inactive | inactive | inactive | inactive | inactive | inactive | inactive | 1.47 | inactive | inactive | inactive |  | inactive | inactive | inactive | inactive | inactive | inactive | inactive | inactive
C=CCn1cc[n+](C)c1 | inactive | inactive | inactive | inactive | inactive | inactive | inactive | -3.76 | inactive | inactive | inactive |  | inactive | inactive | inactive | inactive | inactive | inactive | inactive | inactive
COc1cnc(NS(=O)(=O)c2ccc(N)cc2)nc1 | inactive | inactive | inactive | inactive | inactive | inactive | inactive | 3.91 | inactive | inactive | inactive |  | inactive | inactive | inactive | inactive | inactive | inactive |  | inactive
CCCCC(CC)CCC(CC(C)C)OS(=O)(=O)O (centres undefined) | inactive | inactive | inactive | inactive | inactive | inactive | inactive | -2.38 | inactive | inactive | inactive | inactive | inactive | inactive |  | inactive | inactive | inactive |  | inactive
C/C(=N\O)c1ccc(OCC(=O)N2CCCCC2)cc1 | inactive | inactive | inactive | inactive | inactive | inactive | inactive | -11.7 | inactive | inactive | inactive | inactive | inactive |  | inactive | inactive | inactive |  | inactive | 
C=CCOC(=O)CCCCCCCC | inactive | inactive | inactive | inactive | inactive | inactive | inactive | 16 | inactive | inactive | inactive | inactive | inactive | inactive |  | inactive | inactive | inactive | inactive | inactive
CC(C)OCCO | inactive | inactive | inactive | inactive | inactive | inactive | inactive | 4.69 | inactive | inactive | inactive |  | inactive | inactive | inactive | inactive | inactive | inactive | inactive | inactive
CN(C)CCC[C@@]1(c2ccc(F)cc2)OCc2cc(C#N)ccc21 | inactive | inactive | inactive | inactive | inactive | inactive | inactive | -9.59 | inactive | inactive | inactive |  | inactive | inactive | inactive | inactive | inactive | inactive | inactive | inactive
Cc1cc(N)no1 | inactive | inactive | inactive | inactive | inactive | inactive | inactive | 13.5 | inactive | inactive | inactive |  | inactive | inactive | inactive | inactive | inactive | inactive | inactive | inactive
CCCC[O][Al]([O]CCCC)[O]CCCC | inactive | inactive | inactive | inactive | inactive | inactive | inactive | 2.78 | inactive | inactive | inactive | inactive | inactive |  | inactive | inactive | inactive | inactive |  | 
Nc1nc(Cl)cc(Cl)n1 | inactive | inactive | inactive | inactive | inactive | inactive | inactive | 16.9 | inactive | inactive | inactive | inactive | inactive |  | inactive | inactive | inactive | inactive | inactive | inactive
CC1=C(O)C(=O)CO1 | inactive | inactive | inactive | inactive | inactive | inactive | inactive | 0.017 | inactive | inactive | inactive | inactive | inactive |  | inactive | inactive |  | inactive | inactive | inactive
Cc1ccc(Br)cc1 | inactive | inactive | inactive | inactive | inactive | inactive | inactive | 0.938 | inactive | inactive | inactive | inactive | inactive |  | inactive | inactive |  | inactive | inactive | inactive
CC(O)CCCCn1c(=O)c2c(ncn2C)n(C)c1=O (centres undefined) | inactive | inactive | inactive | inactive | inactive | inactive | inactive | 0.953 | inactive | inactive | inactive | inactive | inactive | inactive |  | inactive | inactive | inactive |  | inactive
Cc1ccc(O)c([N+](=O)[O-])c1 | inactive | inactive | inactive | inactive | inactive | inactive | inactive | -15.2 | inactive | inactive | inactive | inactive | inactive |  | inactive |  | inactive | inactive | inactive | inactive
CCOC(=O)CC(C(C)=O)C(C)=O | inactive | inactive | inactive | inactive | inactive | inactive | inactive | 0.909 | inactive | inactive | inactive | inactive | inactive | inactive | inactive |  | inactive |  |  | inactive
CC(C)(C)NCC(O)COc1cccc2c1CCC(=O)N2 (centres undefined) | inactive | inactive | inactive | inactive | inactive | inactive | inactive | 5.27 | inactive | inactive | inactive | inactive | inactive |  | inactive | inactive | inactive | inactive | inactive | inactive
NNC(=O)OCc1ccccc1 | inactive | inactive | inactive | inactive | inactive | inactive | inactive | -4.79 | inactive | inactive | inactive | inactive | inactive |  | inactive | inactive | inactive |  | inactive | inactive
